# PubChem BioAssay (Tox21)
# Calls of active or inactive are those of the source. Entries that show only a call come without a potency. Calls come from the whole dose curve; as a rule, active = well fitted activation curve with a large enough effect in the repeat runs; inconclusive = weak or mixed curves; inactive = flat fitted curve, though single readings scatter.
# Experiment: A CellTox Green Cytotoxicity Assay to monitor cytotoxicity in HEK293 cells - 0 hour (AID 1224869); note: nearly all actives have a fitted effect of over 50% in size
# Settings: CellTox Green fluorescence; series mostly up to 76.8 µM
# From the text: National Center for Advancing Translational Sciences [NCATS]
# NIH Chemical Genomics Center [NCGC]
# U.S. Environmental Protection Agency [EPA]
# National Institutes of Environmental Health Sciences [NIEHS]
# National Toxicology Program [NTP]
# Cell-based models are critical for drug discovery. Determining the natural cytotoxic effects resulting from test compounds is an essential research activity. A CellTox Green Cytotoxicity Assay to monitor cytotoxicity in real time of continues cell culture during 40 hours of the compound treatment was used to screen Tox21 10K library compounds in Hek293 cells. CellTox Green Cytotoxicity Assay is a nonlytic, homogeneous, biofluorescent method to measure cytotoxicity in cell culture after experimental manipulation. The assay system uses a proprietary asymmetric cyanine dye that is excluded from viable cells but preferentially stains the dead cell's DNA. […] Viable cells produce no appreciable increases in fluorescence. Therefore, the fluorescence signal produced by the binding interaction with dead cell DNA is proportional to cytotoxicity.
# The mixture of Hek293 cell suspension and reagents were dispensed at 600cells/6 ul/well in 1536-well tissue culture treated black solid bottom plates using a Multidrop dispenser. After the assay plates were incubated at a 37 C/5% CO2 incubator for 5 hours, 23 nL of compounds dissolved in DMSO, positive and negative controls was transferred to the assay plate by a pintool work station. The plates were incubated at 37 C for 40 hours. The fluorescence intensity were measured at 0h, 8h, 16h, 24h, 32h and 40h time points using ViewLux plate reader during compound treatment.
row,SMILES,Potency
1,O=C(Cc1ccccc1)OCCc1ccccc1,inactive
2,CCNC(=O)NC(=O)/C(C#N)=N/OC,inactive
3,O=S(=O)(Cl)Cl,inactive
4,O=C(O)CCCOc1ccc(Cl)cc1Cl,inactive
5,CN(C1CCCCC1)C1CCCCC1,inactive
6,CON(C)C(=O)Nc1ccc(Cl)cc1,inactive
7,CCCCCBr,inactive
8,CC(C)(C)CC(C)(C)c1ccc(O)cc1,inactive
9,CCCCCl,inactive
10,c1ccc2sc(SNC3CCCCC3)nc2c1,inactive
11,COP(=O)(OC)OC(Br)C(Cl)(Cl)Br (stereo not given),inactive
12,O=C(NCNC(=O)NC1C(=O)NC(=O)N1CO)NC1C(=O)NC(=O)N1CO (stereo not given),inactive
13,CC(C)[C@@H](C(=O)O[C@@H](C#N)c1cccc(Oc2ccccc2)c1)c1ccc(Cl)cc1,inactive
14,O=[N+]([O-])/C=C/c1ccccc1,inactive
15,CC[N+]1(CCOC(=O)C(O)(c2ccccc2)c2ccccc2)CCCCC1,inactive
16,C1CS1,inactive
17,CCc1cnc(C2=NC(C)(C(C)C)C(=O)N2)c(C(=O)O)c1 (stereo not given),inactive
18,CCCN(CCC)C(=O)Cc1c(-c2ccc(Cl)cc2)nc2ccc(Cl)cn12,inactive
19,O=C(O)c1ccc(=O)[nH]c1,inactive
20,C[C@]12CC[C@H]3[C@@H](CCC4=CC(=O)CC[C@@H]43)[C@@H]1CC[C@@H]2OC(=O)CCc1ccccc1,inactive

row,SMILES,Potency
1,Nc1cc(Cl)cc(C(=O)O)c1Cl,inactive
2,[Cl-].[Cl-].[Hg+2],inactive
3,COC1=CC(=O)O[C@@H](/C=C/c2ccc3c(c2)OCO3)C1,inactive
4,C[Si](Cn1cncn1)(c1ccc(F)cc1)c1ccc(F)cc1,inactive
5,Cc1ccc2c(C)cccc2c1,inactive
6,O=C1NC(=O)C(=O)C(=O)N1,inactive
7,NC(=O)CF,inactive
8,O=C(Cc1ccccc1)c1ccccc1,inactive
9,Nc1ccc2c(c1)Cc1ccccc1-2,inactive
10,C[N+]1(CCF)[C@@H]2CC[C@H]1CC(OC(=O)C(O)(c1ccccc1)c1ccccc1)C2 (stereo not given in full),inactive
11,C1CCNCC1,inactive
12,COc1cc(C[C@@H](C)N)c(OC)cc1Br,inactive
13,CCC(=O)O[C@@H]1C=C2CCC3C(CCC4(C)C3CC[C@@H]4OC(=O)CC)C2CC1 (stereo not given in full),inactive
14,O=C=NC1CCCCC1,inactive
15,CN[C@@H](C)[C@H](O)c1ccccc1,inactive
16,N#CC1(N=NC2(C#N)CCCCC2)CCCCC1,inactive
17,O=C(O)C(F)(F)C(F)(F)C(F)(F)C(F)(F)C(F)(F)C(F)(F)C(F)(F)C(F)(F)F,inactive
18,O=P(OCC(Br)CBr)(OCC(Br)CBr)OCC(Br)CBr (stereo not given),inactive
19,C[CH2][Hg][S]c1ccccc1C(=O)O,inactive
20,CC(=O)OC(c1ccccc1)C(Cl)(Cl)Cl (stereo not given),inactive
